Results on six compounds are retold here after PubChem BioAssay.

Where “and” joins values, the source holds several entries; their conditions need not be identical. Identical values can stand only once. Records with an inconclusive call do not appear. Calls of active or inactive are those of the source.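 How the source made its calls, unless noted: active means normalized viability below 100% at a tested concentration; inactive means the rest.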

A short description of test [1]: growth inhibition of DIPG glioma cells, dose response, cell-based, SU-DIPG-XVII, MIPE5.0, CellTiter-Glo, qHTS (AID 1347060; cut-off not given, nearly all actives have AC50 up to about 26 µM;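 on AC50: cells exposed to compound for 48 hours before viability readout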). Particulars: SU-DIPG-XVII viability, CellTiter-Glo ATP luminescence. (In general: In ATP-based viability assays light output follows the ATP content of the culture.)
Test [2] in a line: growth inhibition of DIPG glioma cells, dose response, cell-based, JHH-DIPG-1, MIPE4.0, CellTiter-Glo, qHTS (AID 1347062; cut-off not given, nearly all actives have AC50 up to about 27 µM;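 on AC50: cells exposed to compound for two days before readout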). Particulars: JHH-DIPG-1 viability, CellTiter-Glo ATP luminescence.
Test [3] is described as follows: viability loss in pontine glioma line – cell-based, SU-DIPG-XXV, MIPE5.0, CellTiter-Glo, qHTS, dose response (AID 1347065; cut-off not given, nearly all actives have AC50 up to about 26 µM;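 further: cells exposed to compound for 48 hours before ATP readout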). Conditions: CellTiter-Glo ATP luminescence.
A short description of test [4]: SU-DIPG-VI glioma cell viability, MIPE4.0 library, CellTiter-Glo luminescence, qHTS (AID 1347066; cut-off not given, nearly all actives have AC50 up to about 30 µM;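 further: cells exposed to compound for 48 hours before readout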). Conditions: CellTiter-Glo ATP luminescence.
The nature of test [5]: JHH-DIPG-1 glioma cell viability, MIPE5.0 library, CellTiter-Glo luminescence, qHTS (AID 1347067; cut-off not given, nearly all actives have AC50 up to about 26 µM;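 further: cells exposed to compound for 48 hours before readout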). Particulars: JHH-DIPG-1 glioma viability, CellTiter-Glo ATP luminescence.
Test [6] can be described thus: SU-DIPG-XXV glioma cell viability, MIPE5.0 library, qHTS (AID 1347068; cut-off not given, nearly all actives have IC50 up to about 30 µM).
The nature of test [7]: growth inhibition of DIPG glioma cells, dose response, cell-based, SU-DIPG-XIII, MIPE5.0, CellTiter-Glo, qHTS (AID 1347064; cut-off not given, nearly all actives have AC50 up to about 23 µM;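 on AC50: cells exposed to compound for 48 hours before the viability read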). Particulars: SU-DIPG-XIII viability, CellTiter-Glo ATP luminescence.
The nature of test [8]: sensitizers of A549 cells to miR-34 induction, primary screen, imaging, A549 dox-inducible miR-34, nuclei and caspase counts (AID 1347080;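 active means compounds whose cell count with miR-34 switched on is under 0.7 times the count with it off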). Particulars: A549 miR-34 inducible, Hoechst nuclei count, 48 h.
The nature of test [9]: survival rescue of mitochondrial mutant cells in low glucose, primary screen, MELAS cybrids, Rieske KO mouse fibroblasts, CellTiter-Glo (AID 1508586;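 active means mean z-score across replicates of 1.96 or higher in either the MELAS or the Rieske mutant cell line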;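 further: z relative to plate mean and SD of compound and empty wells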).
Test [10] is described as follows: modifiers of HSF1 nuclear foci, imaging, Selleck Cancer Library (AID 1347162; in the data active means plate-normalised HSF1 focus index below about 0.46). Conditions: human cells, at 10 µM; SSMD: measured here: HSF1 foci SSMD mean; cell count: measured here: cell number; plate-normalised HSF1 focus index: stronger effect = lower value.
Test [11] is described as follows: ovarian cancer cell viability with rucaparib, profiling panel, oncology-focused library, rucaparib conditional (AID 1508598). Particulars: patient-derived ovarian cancer cells, CellTiter-Glo viability, 144 h, stronger effect = lower value.
The mark [12] stands for this setting: stronger effect = lower value, cell number ratio, induced over uninduced.
[13] abbreviates: measured here: relative caspase fold change +Dox/-Dox.
[14] abbreviates: measured here: total cells with miR-34 induction, stronger effect = lower value.
[15] abbreviates: measured here: total cells without miR-34 induction.
The mark [16] stands for this setting: MELAS cybrid survival, CellTiter-Glo 48 h, stronger effect = higher value.
[17] abbreviates: Rieske KO mouse fibroblast survival, CellTiter-Glo 72 h.

One may read the AC50 as the concentration at which the activity in the assay is half-maximal. Usually viability stands for a read-out of living cells in per cent, often relative to untreated cells.

As for `O=C1NC(=O)/C(=C/c2cccc(C(F)(F)F)c2)S1`, the compound was called inactive in [1], in test [2], in [3], in test [4], in [5] and in test [6].

As to `Cn1cc(/C=C/C(=O)c2cccc(F)c2)cc1/C=C/C(=O)NO`, the AC50 was 3.72 µM (active) in test [1], 2.35 µM (active) in test [7], 5.25 µM (active) in test [3] and 13.2 µM (active) in [5]. Moreover, the call in test [2] and in [4] was inactive.

Turning to `CN(C(Cc1ccc(OS(=O)(=O)c2cccc3cnccc23)cc1)C(=O)N1CCN(c2ccccc2)CC1)S(=O)(=O)c1cccc2cnccc12` (stereo not given), the call in [1], in test [2], in test [7], in [4], in [5] and in [6] was inactive. For the same compound, the fold change in test [8] (setting [12]) is 0.886 (inactive) and 0.945 (inactive); in [8] (setting [13]), 1.12 and 0.338. Moreover, the cell count in [8] (setting [14]) is 4410 and 6540; in test [8] (setting [15]), 4980 and 6920. In addition, the figures for the z-score in test [9] (setting [16]) and in test [9] (setting [17]) were -0.441 (inactive) and -1.42, respectively.

Turning to `CN1CC(=O)NC1=NC(=O)Nc1cccc(Cl)c1`, the compound was classed as inactive in test [1], in test [2], in test [7], in test [3], in [5] and in [6]. For the same compound, the AC50 in test [4] is 23.5 µM (active).

On to `O=S(=O)(O)c1ccc2cc(N=Nc3cc(S(=O)(=O)O)c4cccnc4c3O)ccc2c1`, for which the call in [1], in test [2], in [7], in test [3], in [4] and in test [5] was inactive. For the same compound, the result in [6] was inactive.

Consider `CC(=O)c1c(C)c2cnc(Nc3ccc(N4CCNCC4)cn3)nc2n(C2CCCC2)c1=O`, for which the AC50 is 23.5 µM (active) in test [1]; 29.6 µM (active) in test [2]; 20.9 µM (active) in [7]; 18.6 µM (active) in test [3]; 20.9 µM (active) in [5]. Moreover, the call in [6] was inactive. Moreover, the fold change in test [8] (setting [12]) is 0.86 (inactive); in test [8] (setting [13]) it was 1.36. Further, the results for the cell count in test [8] (setting [14]), in test [8] (setting [15]) and in [10] were 3100, 3600 and 5060, respectively. Also, in test [10], the SSMD is -9.93. Moreover, in test [10], the plate-normalised HSF1 focus index is 0.38 (inactive). The z-score in test [9] (setting [16]) is 0.0111 (inactive); in test [9] (setting [17]), -0.48. Besides, the viability in test [11] (at 0.000305 µM, OCI-C5x cells, with rucaparib 10 µM, 100% = cells with rucaparib alone) was 132% (inactive); in test [11] (at 0.000305 µM, OCI-C5x cells, without rucaparib) it was 95.6% (active); in test [11] (at 0.000305 µM, OCI-P5x cells, with rucaparib 20 µM, 100% = cells with rucaparib alone), 93.8% (active); in [11] (at 0.000305 µM, OCI-P5x cells, without rucaparib), 93.8% (active); in test [11] (at 0.00122 µM, OCI-C5x cells, with rucaparib 10 µM, 100% = cells with rucaparib alone), 119% (inactive); in [11] (at 0.00122 µM, OCI-C5x cells, without rucaparib), 104% (inactive). For the same compound, the viability in test [11] (at 0.00122 µM, OCI-P5x cells, with rucaparib 20 µM, 100% = cells with rucaparib alone) was 94.1% (active); in [11] (at 0.00122 µM, OCI-P5x cells, without rucaparib), 91.2% (active); in test [11] (at 0.00488 µM, OCI-C5x cells, with rucaparib 10 µM, 100% = cells with rucaparib alone) it was 119% (inactive); in [11] (at 0.00488 µM, OCI-C5x cells, without rucaparib), 104% (inactive); in [11] (at 0.00488 µM, OCI-P5x cells, with rucaparib 20 µM, 100% = cells with rucaparib alone), 95.4% (active); in test [11] (at 0.00488 µM, OCI-P5x cells, without rucaparib) it was 100% (inactive). Moreover, the viability in [11] (at 0.0195 µM, OCI-C5x cells, with rucaparib 10 µM, 100% = cells with rucaparib alone) is 122% (inactive); in test [11] (at 0.0195 µM, OCI-C5x cells, without rucaparib) it was 116% (inactive); in test [11] (at 0.0195 µM, OCI-P5x cells, with rucaparib 20 µM, 100% = cells with rucaparib alone), 95% (active); in [11] (at 0.0195 µM, OCI-P5x cells, without rucaparib), 94.4% (active); in [11] (at 0.0781 µM, OCI-C5x cells, with rucaparib 10 µM, 100% = cells with rucaparib alone), 115% (inactive); in test [11] (at 0.0781 µM, OCI-C5x cells, without rucaparib) it was 118% (inactive). Further, the viability in [11] (at 0.0781 µM, OCI-P5x cells, with rucaparib 20 µM, 100% = cells with rucaparib alone) was 96.9% (active); in test [11] (at 0.0781 µM, OCI-P5x cells, without rucaparib), 103% (inactive); in test [11] (at 0.313 µM, OCI-C5x cells, with rucaparib 10 µM, 100% = cells with rucaparib alone), 111% (inactive); in [11] (at 0.313 µM, OCI-C5x cells, without rucaparib), 126% (inactive); in test [11] (at 0.313 µM, OCI-P5x cells, with rucaparib 20 µM, 100% = cells with rucaparib alone) it was 99.2% (active); in [11] (at 0.313 µM, OCI-P5x cells, without rucaparib), 98.7% (active). For the same compound, the viability in test [11] (at 1.25 µM, OCI-C5x cells, with rucaparib 10 µM, 100% = cells with rucaparib alone) is 115% (inactive); in [11] (at 1.25 µM, OCI-C5x cells, without rucaparib), 133% (inactive); in test [11] (at 1.25 µM, OCI-P5x cells, with rucaparib 20 µM, 100% = cells with rucaparib alone), 97.6% (active); in test [11] (at 1.25 µM, OCI-P5x cells, without rucaparib), 99.7% (active); in [11] (at 5 µM, OCI-C5x cells, with rucaparib 10 µM, 100% = cells with rucaparib alone) it was 114% (inactive); in [11] (at 5 µM, OCI-C5x cells, without rucaparib) it was 139% (inactive). The viability was 103% (inactive) in test [11] (at 5 µM, OCI-P5x cells, with rucaparib 20 µM, 100% = cells with rucaparib alone) and 97.9% (active) in test [11] (at 5 µM, OCI-P5x cells, without rucaparib).
